Some test systems named below: SR leukemia; OVCAR-8 ovarian; OVCAR-5 ovarian; OVCAR-4 ovarian; SK-OV-3 ovarian; IGROV1 ovarian; OVCAR-3 ovarian; HS 578T breast; NCI/ADR-RES ovarian.
Common to all, as to test: NCI-60 one-dose screen, 48 h (100 = growth as untreated, 0 = no growth, -100 = all killed)
What all share (conditions): 10 µM

About 83,000 compounds went through this panel and 20% of them were active in at least one assay; those are over-represented in the sample as a whole.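 Interpretation: 100, growth as untreated; towards 0, rising growth inhibition; 0, no net growth; 0 to -100, cell death. Compounds scoring below 10 were considered active.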 Unmarked numbers belong to inactive results. The source made the active and inactive calls.

On to `O=C1c2ccccc2-c2c1c1cccnc1c(=O)n2C[C@H](O)CO`, for which the growth in the experiment on SR leukemia is 11.6%; in the experiment with OVCAR-8 ovarian, 58.7%; with OVCAR-5 ovarian it was 104%; in the experiment with OVCAR-4 ovarian, 92.5%; with SK-OV-3 ovarian, 60.3%; in the experiment with IGROV1 ovarian it was 50.4%. Also, the growth in the experiment on OVCAR-3 ovarian was 79.6%; with HS 578T breast it was 85.1%; with NCI/ADR-RES ovarian it was 88.1%.

As for `IC(I)I`, the growth in the experiment on SR leukemia is 122%; in the experiment on OVCAR-8 ovarian it was 107%; in the experiment with OVCAR-5 ovarian, 94.1%; in the experiment on OVCAR-4 ovarian, 108%; with IGROV1 ovarian, 103%; in the experiment with OVCAR-3 ovarian it was 106%. Also, the growth is -4.06% (active) in the experiment with HS 578T breast and 105% in the experiment with NCI/ADR-RES ovarian.

With `Cc1ccc(NC(=S)NNC(=S)Nc2ccc(C)cc2)cc1`, the growth is 27.4% in the experiment on SR leukemia; 76% in the experiment with OVCAR-8 ovarian; 89.1% in the experiment on OVCAR-5 ovarian; 106% in the experiment on OVCAR-4 ovarian; 59.7% with SK-OV-3 ovarian; 64.5% in the experiment on OVCAR-3 ovarian. The growth in the experiment with HS 578T breast was 78.4%; in the experiment on NCI/ADR-RES ovarian, 31.7%.

In the case of `CCn1c2ccc(O)cc2c2c(C)c3c[n+](C)ccc3c(C)c21`, the growth was 21.2% in the experiment on SR leukemia; 32.4% in the experiment with OVCAR-8 ovarian; 88.7% in the experiment on OVCAR-5 ovarian; 52% with OVCAR-4 ovarian; 71.2% in the experiment on SK-OV-3 ovarian; 53.8% in the experiment with IGROV1 ovarian. For the same compound, the growth is -0.0943% (active) in the experiment on HS 578T breast and 81% in the experiment on NCI/ADR-RES ovarian.

Consider `COc1ccc([C@H]2[C@H](C(=O)Nc3cccnc3)c3ccccc3C(=O)N2c2ccccc2)cc1`, for which the growth in the experiment with SR leukemia was 46.3%; in the experiment with OVCAR-8 ovarian, 96.1%; in the experiment on OVCAR-4 ovarian, 98.2%; in the experiment on SK-OV-3 ovarian, 96.4%; in the experiment on IGROV1 ovarian it was 81.4%; with OVCAR-3 ovarian it was 100%. Besides, the growth with HS 578T breast is 71%; with NCI/ADR-RES ovarian, 97%.

On to `CS(=O)(=O)c1nccc(-c2c(-c3cccc(OCCc4ccccc4)c3)nc3sccn23)n1`, for which the growth with SR leukemia was 85.8%; with OVCAR-8 ovarian, 98%; with OVCAR-5 ovarian it was 103%; with OVCAR-4 ovarian, 100%; in the experiment on IGROV1 ovarian it was 88.7%; with OVCAR-3 ovarian, 104%. Moreover, the results for the growth in the experiment on HS 578T breast and with NCI/ADR-RES ovarian were 92.4% and 99.9%, respectively.

Turning to `O=C(Nc1cc([N+](=O)[O-])c2[nH]c(=O)c3ccccc3c2c1)C(F)(F)F`, the growth with SR leukemia is 52.3%; with OVCAR-8 ovarian, 77.2%; in the experiment with OVCAR-5 ovarian, 104%; in the experiment on OVCAR-4 ovarian it was 92.6%; with SK-OV-3 ovarian, 81.2%; in the experiment on IGROV1 ovarian, 93.6%. Also, the growth in the experiment on OVCAR-3 ovarian was 106%; with HS 578T breast it was 105%; in the experiment on NCI/ADR-RES ovarian, 76.9%.

Take `OCCn1cccn1`: the growth in the experiment with SR leukemia is 101%; in the experiment with OVCAR-8 ovarian, 116%; in the experiment on OVCAR-5 ovarian it was 107%; in the experiment with OVCAR-4 ovarian it was 117%; in the experiment with SK-OV-3 ovarian it was 104%; in the experiment with OVCAR-3 ovarian, 104%. Besides, the growth is 111% with HS 578T breast and 97.5% in the experiment with NCI/ADR-RES ovarian.

As to `COc1ccc(-c2cc(-c3cc(OC)ccc3OC)nc(N)c2C#N)cc1`, the growth is 43.9% in the experiment on SR leukemia; 39.5% in the experiment with OVCAR-8 ovarian; 48.4% with OVCAR-4 ovarian; 62.9% with SK-OV-3 ovarian; 58.7% in the experiment on IGROV1 ovarian; 53.7% in the experiment on OVCAR-3 ovarian. Moreover, the growth with HS 578T breast was 53.7%; in the experiment with NCI/ADR-RES ovarian it was 52.4%.

On to `COc1cc2cc(Oc3ccc(NC(=O)c4ccc(Cl)c(C(F)(F)F)c4)cc3)c(C)nc2cc1OC`, for which the growth is 37.1% in the experiment with SR leukemia; 27.7% in the experiment with OVCAR-8 ovarian; 51.3% in the experiment on OVCAR-5 ovarian; 42.4% in the experiment with OVCAR-4 ovarian; 27.7% with SK-OV-3 ovarian; 20.6% with IGROV1 ovarian. Also, the growth is 0% (active) in the experiment on OVCAR-3 ovarian, 41.6% in the experiment on HS 578T breast and 14.1% with NCI/ADR-RES ovarian.

For `Cc1c2cnccc2c(C)c2c1oc1ccccc12`, the growth was 21.2% in the experiment with SR leukemia; 71.1% in the experiment with OVCAR-8 ovarian; 82.4% in the experiment on OVCAR-5 ovarian; 98.9% in the experiment on OVCAR-4 ovarian; 71.2% in the experiment on SK-OV-3 ovarian; 78.8% with IGROV1 ovarian. In addition, the growth in the experiment on OVCAR-3 ovarian is 98.1%; in the experiment on HS 578T breast it was 53.7%; in the experiment on NCI/ADR-RES ovarian, 73.7%.

With `Fc1ccc2[nH]cc(-c3nc(-c4ccsc4)cs3)c2c1`, the growth in the experiment on SR leukemia is 86.2%; in the experiment on OVCAR-8 ovarian it was 94.4%; in the experiment with OVCAR-5 ovarian, 107%; in the experiment on OVCAR-4 ovarian it was 101%; with SK-OV-3 ovarian it was 80.5%; in the experiment with IGROV1 ovarian it was 85.7%. Also, the growth in the experiment on OVCAR-3 ovarian was 99.8%; in the experiment with HS 578T breast it was 96.8%; in the experiment on NCI/ADR-RES ovarian, 80.8%.

Take `COc1ccc2nc3cc(Cl)ccc3c(N)c2c1`: the growth in the experiment with SR leukemia is -39.1% (active); in the experiment on OVCAR-8 ovarian, -44.4% (active); in the experiment with OVCAR-5 ovarian, -91.8% (active); in the experiment with OVCAR-4 ovarian, -98% (active); in the experiment on SK-OV-3 ovarian, -97.7% (active); with IGROV1 ovarian it was -33% (active). For the same compound, the values for the growth in the experiment with OVCAR-3 ovarian and in the experiment with NCI/ADR-RES ovarian were -93.7% (active) and -97.2% (active), respectively.

With `COc1ccc(C(=O)CSc2nc(-c3cc(OC)ccc3OC)cc(-c3ccc(OC)cc3)c2C#N)cc1`, the growth with SR leukemia was 90.1%; in the experiment on OVCAR-8 ovarian, 105%; in the experiment on OVCAR-4 ovarian, 98.1%; in the experiment with IGROV1 ovarian, 102%; with OVCAR-3 ovarian, 97%; in the experiment with HS 578T breast, 103%. In addition, the growth in the experiment with NCI/ADR-RES ovarian was 45.1%.

Regarding `Cn1c2ccccc2c2c3[nH][nH]c(=O)c3c3c4ccccc4[nH]c3c21`, the growth in the experiment on SR leukemia is -12.1% (active); with OVCAR-8 ovarian, 33.1%; in the experiment on OVCAR-5 ovarian it was 62.6%; in the experiment with OVCAR-4 ovarian, 51.3%; with SK-OV-3 ovarian, 13.2%; in the experiment on IGROV1 ovarian, 11%. For the same compound, the growth in the experiment on OVCAR-3 ovarian was 2.46% (active); in the experiment on HS 578T breast, 41%; in the experiment with NCI/ADR-RES ovarian it was 68.5%.

Values taken from PubChem BioAssay (NCI).
